Source: PubChem BioAssay (Tox21)
A number with no mark means an inactive call. The call rests on the fitted dose curve; in most records, active means well fitted activation curve with a large enough effect in the repeat runs; inconclusive means weak or mixed curves; inactive means flat fitted curve, though single readings scatter.

Experiment: A CellTox Green Cytotoxicity Assay to monitor cytotoxicity in HEK293 cells - 0 hour (AID 1224869); further: nearly all actives have a fitted effect of over 50% in size
Settings: CellTox Green fluorescence; series mostly up to 76.8 µM; cytotoxicity: at the top concentration
Excerpt: National Center for Advancing Translational Sciences [NCATS]
NIH Chemical Genomics Center [NCGC]
U.S. Environmental Protection Agency [EPA]
National Institutes of Environmental Health Sciences [NIEHS]
National Toxicology Program [NTP]
Cell-based models are critical for drug discovery. Determining the natural cytotoxic effects resulting from test compounds is an essential research activity. A CellTox Green Cytotoxicity Assay to monitor cytotoxicity in real time of continues cell culture during 40 hours of the compound treatment was used to screen Tox21 10K library compounds in Hek293 cells. CellTox Green Cytotoxicity Assay is a nonlytic, homogeneous, biofluorescent method to measure cytotoxicity in cell culture after experimental manipulation. The assay system uses a proprietary asymmetric cyanine dye that is excluded from viable cells but preferentially stains the dead cell's DNA. […] Viable cells produce no appreciable increases in fluorescence. Therefore, the fluorescence signal produced by the binding interaction with dead cell DNA is proportional to cytotoxicity.
The mixture of Hek293 cell suspension and reagents were dispensed at 600cells/6 ul/well in 1536-well tissue culture treated black solid bottom plates using a Multidrop dispenser. After the assay plates were incubated at a 37 C/5% CO2 incubator for 5 hours, 23 nL of compounds dissolved in DMSO, positive and negative controls was transferred to the assay plate by a pintool work station. The plates were incubated at 37 C for 40 hours. The fluorescence intensity were measured at 0h, 8h, 16h, 24h, 32h and 40h time points using ViewLux plate reader during compound treatment.
On the % scale 0 is the no-effect control and ±100 the full control effect.

| Structure (SMILES) | cytotoxicity |
| --- | --- |
| Nc1nc(-c2ccccc2)c(Br)c(=O)[nH]1 | -0.553% [at 35.3 µM] |
| C[Si]1(C)O[Si](C)(C)O[Si](C)(C)O[Si](C)(C)O[Si](C)(C)O1 | -6.68% |
| CC1=C(C(=O)O)N2C(=O)[C@@H](NC(=O)[C@H](N)C3=CCC=CC3)[C@H]2SC1 | -14.4% [at 35.3 µM] |
| CCCCOCCOC(=O)COc1ccc(Cl)cc1Cl | 4.89% |
| C=CCCCCCCCCC(=O)OCCCC | 1.58% |
| O=C(O)CONC(=O)c1ccccc1 | 0.917% |
| Nc1nnnn1-c1ccccc1 | -3.17% [at 35.3 µM] |
| CCCc1ccc(O)cc1 | 3.17% |
| O=[N+]([O-])c1c(Cl)cc(Cl)cc1Cl | 0.366% |
| CC(C)OC(=O)CCC(=O)OC(C)C | 2.36% |
| CCCCCC/C=C/C(=O)OC | 22.8% |
| CCN(CC)CCN | -7.13% [at 35.3 µM] |
| O=C1NC(c2ccccc2)(c2ccccc2)C(=O)N1COP(=O)(O)O | -5.53% [at 35.3 µM] |
| CC(C)Nc1ccccc1 | -6.18% |
| CCC[C@@H]1C[C@@H](C(=O)N[C@@H]([C@H]2O[C@H](SC)[C@H](O)[C@@H](O)[C@H]2O)[C@@H](C)O)N(C)C1 | 0.343% [at 35.3 µM] |
| Cc1ncc([N+](=O)[O-])n1CC(C)O (stereo not given) | 3.74% [at 35.3 µM] |
| [O]=[Mo](=[O])=[O] | -18.1% [at 15.8 µM] |
| CC(=O)C(C)O (stereo not given) | -0.509% |
| C=C(C)[C@@H]1CC=C(C)C(=O)C1 | 2.58% |
| CCOC(=O)CC1(C)OCC(C)O1 (stereo not given) | -5.41% |

| Structure (SMILES) | cytotoxicity |
| --- | --- |
| CC/C(C)=N\O[Si](C)(O/N=C(\C)CC)O/N=C(\C)CC | -0.803% |
| COS(=O)(=O)O | -2.92% |
| C/C(=C1\CCOC(=O)S1)N(C=O)Cc1cnc(C)nc1N | 1.13% [at 35.3 µM] |
| CC(C)Cn1cnc2c1c(=O)n(C)c(=O)n2C | 2.89% [at 35.3 µM] |
| CC(C)C[C@@H]1[C@H](c2ccccc2)OC(=O)N1CCCN1CCCCCC1 | -0.276% [at 35.3 µM] |
| CC(C)c1ccc(C=O)cc1 | 4.61% |
| CC(=O)OC1CCCCC1C(C)(C)C (stereo not given) | -0.724% |
| COc1nc(N)nc2nc[nH]c12 | -7.38% |
| NCc1ccc(S(N)(=O)=O)cc1 | 0.825% [at 35.3 µM] |
| OC[C@H]1O[C@@H](O[C@@H]2[C@@H](CO)O[C@](O)(CO)[C@H]2O)[C@H](O)[C@@H](O)[C@H]1O | 2.45% [at 35.3 µM] |
| N[C@@H](CSCCCO)C(=O)O | -3.9% [at 15.8 µM] |
| CN(C)CC/C=C1/c2ccccc2COc2ccc(CC(=O)O)cc21 | 5.32% [at 35.3 µM] |
| CCOCCOCC | 0.22% |
| CN(C)CCN(C)CCO | -3.2% |
| Cc1ccc(C(=O)O)cc1[N+](=O)[O-] | 2.96% |
| CC1(C)CC(OC(=O)CCCCCCCCC(=O)OC2CC(C)(C)NC(C)(C)C2)CC(C)(C)N1 | -1.08% [at 15.8 µM] |
| CCCCCCCCCCOC(C)=O | 1.22% |
| OC[C@@H](O)C(O)[C@@H](O)CO (stereo not given in full) | 0.289% |
| CC(Oc1cc(Cl)ccc1Cl)C(=O)O (stereo not given) | -5.72% |
| CC(=O)Nc1ccc(OC(=O)c2ccccc2OC(C)=O)cc1 | -5.97% [at 35.3 µM] |
